Test results from PubChem BioAssay (EPA / NIEHS).
Where “and” joins values, the source holds several entries; their conditions need not be identical. Identical values can stand only once. Inconclusive results are not listed. Where a structure was tested more than once in an assay, its records may differ in their call. Calls of active or inactive are those of the source. The calls were made as follows, unless noted: active = hit-call score of the fitted dose curve at least 0.9, where 1 is the maximum; inactive = score below 0.9.

How the values were obtained:
[1] = molecular target: Glucocorticoid receptor (Homo sapiens) (UniProt P04150); assay: ATG_GR_TRANS: Attagene TRANS-FACTORIAL HepG2 Assay for human Glucocorticoid Receptor (GR) (AID 2282978; active = hit-call score of the fitted dose curve at least 0.9, where 1 is the maximum;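 also: activators score as hits since higher reporter transcript over DMSO is fitted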); conditions: HepG2 Attagene TRANS GR reporter, mRNA transcription
Chain of Glucocorticoid receptor (Homo sapiens) (P04150 whole entry, looked up, the tested form may be a part): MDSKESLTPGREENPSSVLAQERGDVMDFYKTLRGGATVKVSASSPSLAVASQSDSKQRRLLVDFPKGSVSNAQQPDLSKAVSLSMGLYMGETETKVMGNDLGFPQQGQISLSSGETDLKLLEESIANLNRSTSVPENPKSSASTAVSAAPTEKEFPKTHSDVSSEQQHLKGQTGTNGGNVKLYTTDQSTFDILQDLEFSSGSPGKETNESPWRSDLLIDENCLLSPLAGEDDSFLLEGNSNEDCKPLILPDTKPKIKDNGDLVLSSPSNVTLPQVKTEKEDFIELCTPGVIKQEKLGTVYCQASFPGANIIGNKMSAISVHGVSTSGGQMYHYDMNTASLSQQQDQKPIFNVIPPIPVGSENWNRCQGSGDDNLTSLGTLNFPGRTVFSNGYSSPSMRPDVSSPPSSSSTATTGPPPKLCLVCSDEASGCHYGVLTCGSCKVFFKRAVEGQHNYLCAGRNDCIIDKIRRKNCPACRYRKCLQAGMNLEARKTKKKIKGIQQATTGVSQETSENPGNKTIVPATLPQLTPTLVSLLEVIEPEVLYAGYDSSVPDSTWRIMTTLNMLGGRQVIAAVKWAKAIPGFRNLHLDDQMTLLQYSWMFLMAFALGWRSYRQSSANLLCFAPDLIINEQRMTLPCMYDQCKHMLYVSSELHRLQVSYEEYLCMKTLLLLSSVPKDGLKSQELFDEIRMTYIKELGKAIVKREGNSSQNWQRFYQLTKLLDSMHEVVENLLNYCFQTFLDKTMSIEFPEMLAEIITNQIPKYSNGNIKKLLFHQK
Method in brief: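 Measurement of GAL4-UAS-driven reporter mRNA in human HepG2 liver cells 24 h post-dosing, using RT-PCR with fluorescent labelling and capillary electrophoresis; the transfected constructs report exogenous NR-GAL4 chimera activity, fitted upward against DMSO.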

[2] = molecular target: Oxysterols receptor LXR-beta (Homo sapiens) (UniProt P55055); assay: ATG_LXRb_TRANS: Attagene TRANS-FACTORIAL HepG2 Assay for human Liver X Receptor beta (LXRb) (AID 2282981; active = hit-call score of the fitted dose curve at least 0.9, where 1 is the maximum); conditions: HepG2 Attagene TRANS GAL4-LXRb reporter, mRNA
Chain of Oxysterols receptor LXR-beta (Homo sapiens) (P55055 whole entry, looked up, the tested form may be a part): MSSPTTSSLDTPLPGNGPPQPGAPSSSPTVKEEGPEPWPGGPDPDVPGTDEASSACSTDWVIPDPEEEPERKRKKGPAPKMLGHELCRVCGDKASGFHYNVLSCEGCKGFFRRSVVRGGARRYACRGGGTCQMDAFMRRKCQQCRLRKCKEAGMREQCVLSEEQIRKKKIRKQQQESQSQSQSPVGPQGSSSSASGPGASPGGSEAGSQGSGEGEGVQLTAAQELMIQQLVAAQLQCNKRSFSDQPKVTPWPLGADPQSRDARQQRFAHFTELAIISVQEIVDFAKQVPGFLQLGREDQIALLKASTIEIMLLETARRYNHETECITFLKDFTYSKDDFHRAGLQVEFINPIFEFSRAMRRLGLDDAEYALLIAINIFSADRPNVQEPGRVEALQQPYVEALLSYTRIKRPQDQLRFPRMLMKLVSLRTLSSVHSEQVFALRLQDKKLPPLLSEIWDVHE
Method in brief: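 In this TRANS format, exogenous chimeric NR-Gal4 protein activity, not endogenous factors, drives reporter expression in transfected human HepG2 cells. Exposure lasted 24 h; reporter mRNA was read by fluorescent capillary electrophoresis.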

[3] = molecular target: Hepatocyte nuclear factor 4-alpha (Homo sapiens) (UniProt P41235); assay: ATG_HNF4a_TRANS: Attagene TRANS-FACTORIAL HepG2 Assay for human Hepatocyte Nuclear Factor 4 alpha (HNF4a) (AID 2282982; active = hit-call score of the fitted dose curve at least 0.9, where 1 is the maximum); conditions: HepG2 HNF4a transactivation reporter, mRNA readout
Chain of Hepatocyte nuclear factor 4-alpha (Homo sapiens) (P41235 whole entry, looked up, the tested form may be a part): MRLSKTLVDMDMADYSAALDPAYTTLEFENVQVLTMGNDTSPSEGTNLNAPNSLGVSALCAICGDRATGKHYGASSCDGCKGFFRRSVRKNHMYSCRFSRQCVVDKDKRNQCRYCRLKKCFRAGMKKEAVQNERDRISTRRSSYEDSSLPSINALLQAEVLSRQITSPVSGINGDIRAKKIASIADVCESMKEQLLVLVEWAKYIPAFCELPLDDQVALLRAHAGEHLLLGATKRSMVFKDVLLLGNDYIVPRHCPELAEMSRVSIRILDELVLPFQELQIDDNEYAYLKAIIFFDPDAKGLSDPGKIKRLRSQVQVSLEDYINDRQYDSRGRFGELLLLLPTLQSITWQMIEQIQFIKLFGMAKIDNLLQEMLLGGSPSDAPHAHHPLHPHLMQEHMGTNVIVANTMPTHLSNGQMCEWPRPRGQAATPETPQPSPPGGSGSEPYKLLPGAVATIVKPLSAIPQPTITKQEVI
Method in brief: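 Cells used were human HepG2, transiently carrying GAL4-UAS reporter units read out against exogenous NR-GAL4 chimeras. Reporter transcript levels after 24 h dosing were quantified by fluorescent RT-PCR and capillary electrophoresis.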

[4] = ATG_M_06_TRANS: Attagene TRANS-FACTORIAL HepG2 Assay for M06 Transcription Factor (Internal Marker) (AID 2282983; active = hit-call score of the fitted dose curve at least 0.9, where 1 is the maximum); conditions: HepG2 Attagene TRANS M06 internal marker reporter
Method in brief: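 Measured by capillary electrophoresis of fluorescently labelled RT-PCR products, this endpoint reflects reporter mRNA in HepG2 cells harbouring exogenous NR-GAL4 reporter constructs after 24 h exposure, with DMSO as baseline.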

[5] = ATG_M_32_TRANS: Attagene TRANS-FACTORIAL HepG2 Assay for M32 Transcription Factor (Internal Marker) (AID 2282984; active = hit-call score of the fitted dose curve at least 0.9, where 1 is the maximum;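 also: transcript level of a background control reporter unit measured by RT-PCR and capillary electrophoresis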); conditions: HepG2 Attagene TRANS M32 internal marker reporter
Method in brief: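 Human hepatoma HepG2, transient MRTU transfection, 24 h treatment. RNA → RT-PCR → fluorescent primer extension → HpaI digest (2 h, 37 C) → CE. Positive-direction fit vs DMSO.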

[6] = molecular target: Nuclear receptor subfamily 4 group A member 2 (Homo sapiens) (UniProt P43354); assay: ATG_NURR1_TRANS: Attagene TRANS-FACTORIAL HepG2 Assay for human Nuclear Receptor Related Protein 1 (NURR1) (AID 2282985; active = hit-call score of the fitted dose curve at least 0.9, where 1 is the maximum); conditions: HepG2 Attagene TRANS reporter, mRNA readout
Chain of Nuclear receptor subfamily 4 group A member 2 (Homo sapiens) (P43354 whole entry, looked up): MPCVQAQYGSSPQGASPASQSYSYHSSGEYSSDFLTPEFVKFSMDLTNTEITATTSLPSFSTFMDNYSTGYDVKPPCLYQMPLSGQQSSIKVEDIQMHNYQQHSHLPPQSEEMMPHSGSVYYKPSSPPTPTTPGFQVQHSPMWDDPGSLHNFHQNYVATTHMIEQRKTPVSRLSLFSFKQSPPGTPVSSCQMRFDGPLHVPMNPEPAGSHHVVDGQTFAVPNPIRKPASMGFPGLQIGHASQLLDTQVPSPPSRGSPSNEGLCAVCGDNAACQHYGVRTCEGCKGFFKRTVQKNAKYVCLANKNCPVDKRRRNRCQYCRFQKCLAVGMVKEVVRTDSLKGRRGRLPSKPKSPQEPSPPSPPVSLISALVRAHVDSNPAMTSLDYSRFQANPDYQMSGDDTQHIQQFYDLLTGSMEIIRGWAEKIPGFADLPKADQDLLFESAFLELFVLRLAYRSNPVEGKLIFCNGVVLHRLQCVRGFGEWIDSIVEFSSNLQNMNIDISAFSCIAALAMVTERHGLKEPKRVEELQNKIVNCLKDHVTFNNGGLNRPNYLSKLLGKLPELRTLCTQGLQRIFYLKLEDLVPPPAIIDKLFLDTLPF
Method in brief: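 After 24 h chemical dosing, total RNA from transiently transfected HepG2 cells was reverse-transcribed and reporter cDNA PCR-amplified, FAM-labelled and analysed by capillary electrophoresis. Activity fitted in positive direction, DMSO as negative control.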

[7] = molecular target: Transcriptional activator Myb (Homo sapiens) (UniProt P10242); assay: ATG_Myb_CIS: Attagene CIS-FACTORIAL HepG2 Assay for human Myeloblastosis (Myb) Proto-Oncogene Transcription Factor (AID 2282986); conditions: HepG2 Attagene CIS-FACTORIAL Myb reporter transcription; actives raise or lower the signal
Chain of Transcriptional activator Myb (Homo sapiens) (P10242 whole entry, looked up): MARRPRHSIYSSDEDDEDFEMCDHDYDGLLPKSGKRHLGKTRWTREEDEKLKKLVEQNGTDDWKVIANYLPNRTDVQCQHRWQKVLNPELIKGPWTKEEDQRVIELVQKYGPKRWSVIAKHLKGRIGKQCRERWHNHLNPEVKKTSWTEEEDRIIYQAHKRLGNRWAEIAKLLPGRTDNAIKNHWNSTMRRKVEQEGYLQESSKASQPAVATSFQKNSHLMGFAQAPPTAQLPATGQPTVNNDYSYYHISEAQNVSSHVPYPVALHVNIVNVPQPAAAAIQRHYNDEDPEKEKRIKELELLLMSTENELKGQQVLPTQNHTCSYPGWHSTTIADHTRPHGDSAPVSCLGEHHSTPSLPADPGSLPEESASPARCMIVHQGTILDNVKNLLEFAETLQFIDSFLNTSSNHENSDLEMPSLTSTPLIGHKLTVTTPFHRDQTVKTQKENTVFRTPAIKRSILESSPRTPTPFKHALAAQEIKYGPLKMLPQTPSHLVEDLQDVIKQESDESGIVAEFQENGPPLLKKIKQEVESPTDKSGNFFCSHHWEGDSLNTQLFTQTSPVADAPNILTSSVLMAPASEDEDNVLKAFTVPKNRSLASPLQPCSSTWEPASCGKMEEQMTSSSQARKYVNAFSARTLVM
Method in brief: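 Fluorescence signals from capillary electrophoresis of RT-PCR-amplified reporter cDNA give the read-out. Cells: HepG2 transfected with multiple cis-regulated reporter units. Exposure lasts 24 hours; DMSO defines baseline for gain or loss of signal.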

[8] = molecular target: Nuclear respiratory factor 1 (Homo sapiens) (UniProt Q16656); assay: ATG_NRF1_CIS: Attagene CIS-FACTORIAL HepG2 Assay for human Nuclear Respiratory Factor 1 (NRF1) Orphan Gene (AID 2282987); conditions: HepG2 NRF1 cis-element reporter, Attagene multiplex; actives raise or lower the signal
Chain of Nuclear respiratory factor 1 (Homo sapiens) (Q16656 whole entry, looked up): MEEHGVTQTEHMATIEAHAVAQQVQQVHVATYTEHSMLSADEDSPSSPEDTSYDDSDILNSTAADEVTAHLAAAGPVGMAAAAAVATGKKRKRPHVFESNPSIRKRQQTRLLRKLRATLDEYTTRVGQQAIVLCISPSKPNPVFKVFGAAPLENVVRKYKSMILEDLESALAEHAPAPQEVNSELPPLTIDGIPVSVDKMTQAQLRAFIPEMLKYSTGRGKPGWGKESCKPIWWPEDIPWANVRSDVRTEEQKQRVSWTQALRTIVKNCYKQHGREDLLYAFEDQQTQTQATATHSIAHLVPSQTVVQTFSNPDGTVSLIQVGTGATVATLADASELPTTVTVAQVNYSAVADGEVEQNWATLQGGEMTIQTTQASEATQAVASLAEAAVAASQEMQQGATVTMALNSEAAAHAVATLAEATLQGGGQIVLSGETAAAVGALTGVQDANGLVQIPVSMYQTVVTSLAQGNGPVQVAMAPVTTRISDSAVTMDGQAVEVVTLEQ
Method in brief: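 Transcriptional reporter readout, one component of a 52-endpoint multiplexed HepG2 panel. Exposure 24 h; mRNA detected via RT-PCR and fluorescent capillary electrophoresis; fitting in both directions against DMSO.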

[9] = ATG_NFI_CIS: Attagene CIS-FACTORIAL HepG2 Assay for human Nuclear Factor I (NFI) (AID 2282989); conditions: HepG2 cis-regulatory reporter, NFI response element transcription; actives raise or lower the signal
Method in brief: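 Transfected HepG2 liver cells, exposed 24 h, supplied total RNA for oligo(dT) reverse transcription and reporter-specific PCR. Labelled, HpaI-cut fragments were sized by capillary electrophoresis; DMSO set the baseline for bidirectional fitting.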

[10] = molecular target: Myc proto-oncogene protein (Homo sapiens) (UniProt P01106); assay: ATG_Myc_CIS: Attagene CIS-FACTORIAL HepG2 Assay for human Myelocytomatosis (Myc) Proto-Oncogene Transcription Factor (AID 2282990); conditions: HepG2, Attagene cis-reporter transcription factor activity; actives raise or lower the signal
Chain of Myc proto-oncogene protein (Homo sapiens) (P01106 whole entry, looked up): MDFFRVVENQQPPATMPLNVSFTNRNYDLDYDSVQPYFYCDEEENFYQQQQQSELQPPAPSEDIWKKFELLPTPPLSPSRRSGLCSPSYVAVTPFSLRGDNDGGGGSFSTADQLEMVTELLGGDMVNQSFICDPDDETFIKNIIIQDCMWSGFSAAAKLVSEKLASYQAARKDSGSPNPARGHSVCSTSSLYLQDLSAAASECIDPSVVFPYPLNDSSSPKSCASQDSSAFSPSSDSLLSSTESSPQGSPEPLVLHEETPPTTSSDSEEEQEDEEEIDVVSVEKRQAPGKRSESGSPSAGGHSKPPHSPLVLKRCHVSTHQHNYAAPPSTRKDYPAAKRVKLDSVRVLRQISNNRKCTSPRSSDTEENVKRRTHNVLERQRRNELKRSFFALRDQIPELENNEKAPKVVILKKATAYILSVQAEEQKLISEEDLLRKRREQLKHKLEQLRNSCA
Method in brief: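 DMSO-normalised, bidirectionally fitted reporter mRNA signal. HepG2 cells transfected with cis reporter constructs, treated 24 h; transcripts detected by RT-PCR, 6-FAM primer extension and CE.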

[11] = ATG_NF_kB_CIS: Attagene CIS-FACTORIAL HepG2 Assay for human Nuclear Factor Kappa B (NF-kB) (AID 2282991); conditions: HepG2 Attagene cis-factorial NF-kB reporter mRNA; actives raise or lower the signal
Method in brief: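 HepG2, transient multi-reporter transfection, cis promoter elements (endogenous TFs). 24 h exposure. Total RNA → RT → PCR → 6-FAM label → HpaI → CE. Gain/loss vs DMSO.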

[12] = ATG_NRF2_ARE_CIS: Attagene CIS-FACTORIAL HepG2 Assay for human Nuclear Factor Erythroid 2 Related Factor 2 (NFR2) response to Antioxidant Response Elements (ARE) (AID 2282992); conditions: HepG2 Attagene ARE/NRF2 reporter, transcription factor activity; actives raise or lower the signal;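 as to AC50: reporter mRNA level measured by RT-PCR and capillary electrophoresis fluorescence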
Method in brief: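 HepG2 cells transiently transfected with multiplexed cis-regulated reporter transcription units measure endogenous transcription factor activity. Reporter mRNA at 24 h is quantified by RT-PCR, fluorescent labelling and capillary electrophoresis, with bidirectional fitting relative to DMSO.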

[13] = ATG_Oct_MLP_CIS: Attagene CIS-FACTORIAL HepG2 Assay for human Octamer-Binding Transcription Factor (Oct) (AID 2282993); conditions: HepG2 Attagene cis-factorial Oct reporter, mRNA; actives raise or lower the signal
Method in brief: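 Using HepG2 cells bearing transfected cis-reporter constructs, mRNA induction was read after 24 h by fluorescent RT-PCR and capillary electrophoresis, with DMSO defining baseline for gain- or loss-of-signal fits.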

[14] = molecular target: Cellular tumor antigen p53 (Homo sapiens) (UniProt P04637); assay: ATG_p53_CIS: Attagene CIS-FACTORIAL HepG2 Assay for human p53 Transcription Factor (AID 2282994); conditions: HepG2 p53 cis-element reporter, Attagene mRNA; actives raise or lower the signal
Chain of Cellular tumor antigen p53 (Homo sapiens) (P04637 whole entry, looked up): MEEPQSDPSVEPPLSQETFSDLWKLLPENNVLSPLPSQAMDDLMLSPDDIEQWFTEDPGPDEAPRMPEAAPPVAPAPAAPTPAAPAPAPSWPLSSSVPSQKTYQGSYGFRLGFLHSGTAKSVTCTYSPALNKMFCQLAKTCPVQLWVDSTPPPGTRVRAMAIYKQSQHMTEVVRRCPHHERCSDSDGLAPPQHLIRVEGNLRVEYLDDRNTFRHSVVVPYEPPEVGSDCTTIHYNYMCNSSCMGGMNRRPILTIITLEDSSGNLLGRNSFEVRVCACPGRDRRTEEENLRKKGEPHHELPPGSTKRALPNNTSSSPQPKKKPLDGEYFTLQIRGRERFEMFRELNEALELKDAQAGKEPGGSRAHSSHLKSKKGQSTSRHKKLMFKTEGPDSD
Method in brief: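 HepG2 cells transiently transfected with multiplexed cis-regulated reporter transcription units read endogenous TF activity. After 24 h compound exposure, reporter mRNA was quantified by RT-PCR, fluorescent labelling, HpaI digestion and capillary electrophoresis; bidirectional fits versus DMSO baseline.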

[15] = BSK_3C_TissueFactor: BioMAP Diversity Plus: 3C Assay for Tissue Factor Biomarker Activity (AID 2282997); conditions: BioMAP 3C HUVEC, tissue factor biomarker readout; actives raise or lower the signal
Method in brief: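 Values derive from bidirectional curve fitting against DMSO of Tissue Factor ELISA signals, taken 24 h after dosing primary human umbilical vein endothelial cells.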

[16] = BSK_3C_VCAM1: BioMAP Diversity Plus: 3C Assay for Vascular cell adhesion molecule 1 (VCAM1) Biomarker Activity (AID 2282999); conditions: BioMAP 3C HUVEC, VCAM1 ELISA, cytokine-stimulated; actives raise or lower the signal
Method in brief: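 Human umbilical vein endothelial cells were dosed with compound for 24 h, after which cell-surface VCAM-1 was quantified by ELISA. Bidirectional curve fitting used DMSO as negative control and activity baseline.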

[17] = molecular target: Oxysterols receptor LXR-alpha (Homo sapiens) (UniProt Q13133); assay: ATG_LXRa_TRANS: Attagene TRANS-FACTORIAL HepG2 Assay for human Liver X Receptor alpha (LXRa) (AID 2282980; active = hit-call score of the fitted dose curve at least 0.9, where 1 is the maximum); conditions: HepG2 Attagene TRANS reporter, LXRa transactivation
Chain of Oxysterols receptor LXR-alpha (Homo sapiens) (Q13133 whole entry, looked up): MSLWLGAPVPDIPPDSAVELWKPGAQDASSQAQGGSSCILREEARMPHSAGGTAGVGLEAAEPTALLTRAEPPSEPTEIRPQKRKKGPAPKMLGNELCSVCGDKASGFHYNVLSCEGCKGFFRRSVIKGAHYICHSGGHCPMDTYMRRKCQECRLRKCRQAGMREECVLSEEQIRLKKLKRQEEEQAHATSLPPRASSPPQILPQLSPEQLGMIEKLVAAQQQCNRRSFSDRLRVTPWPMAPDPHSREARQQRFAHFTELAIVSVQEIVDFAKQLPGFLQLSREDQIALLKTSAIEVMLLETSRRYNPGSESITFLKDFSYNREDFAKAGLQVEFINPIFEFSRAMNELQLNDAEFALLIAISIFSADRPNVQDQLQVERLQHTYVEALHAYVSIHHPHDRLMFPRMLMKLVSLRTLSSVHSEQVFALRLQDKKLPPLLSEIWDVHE
Method in brief: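 Transient HepG2 transfectants, 24 h dosing, RT-PCR/CE mRNA reporter quantitation; gain-of-signal vs DMSO.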

Measured: AC50

O=C(OCc1ccccc1)c1ccccc1O
inactive: [1] | [2] | [3] | [5] | [7] | [8] | [10] | [11]
active: [9] 178 µM | [12] 64.4 µM | [14] 145 µM

NC(=O)c1cnccn1
inactive: [1] | [2] | [3] | [4] | [6] | [7] | [8] | [9] | [10] | [11] | [12] | [13] | [14]

CCCCOC(=O)C(C)OC(=O)CCC (stereo not drawn)
inactive: [1] | [2] | [3] | [4] | [7] | [8] | [9] | [10] | [11] | [12] | [13]

c1coc(CNc2ncnc3nc[nH]c23)c1
active: [12] 33.8 µM
inactive: [1] | [2] | [3] | [4] | [5] | [6] | [7] | [8] | [9] | [10] | [13]

CC(C)(C)c1cc(CCC(=O)OCCSCCOC(=O)CCc2cc(C(C)(C)C)c(O)c(C(C)(C)C)c2)cc(C(C)(C)C)c1O
inactive: [1] | [2] | [3] | [5] | [6] | [7] | [8] | [9] | [10] | [11] | [12] | [13] | [14]

O=C(O)C1=NN(c2ccc(S(=O)(=O)O)cc2)C(=O)C1
inactive: [1] | [2] | [3] | [5] | [6] | [7] | [8] | [9] | [10] | [12] | [13]

CCOC(=O)CC(C)C
inactive: [1] | [2] | [3] | [4] | [7] | [9] | [10] | [12] | [13]

Cc1ccc(C(C)(C)O)cc1
inactive: [1] | [17] | [4] | [7] | [9] | [10] | [11] | [12] | [13] | [14]

N=C1N=C(N)c2ccccc21
inactive: [1] | [17] | [3] | [5] | [6] | [7] | [9] | [10] | [12] | [13] | [14]
